Experimental findings from ChEMBL document CHEMBL2218924, “A broad activity screen in support of a chemogenomic map for kinase signalling research and drug discovery” (Biochem J, 2013) are described below.

Assay [1] has as its target T1, Serine/threonine-protein kinase TBK1 (Homo sapiens) (UniProt Q9UHD2).
T1 sequence (whole entry): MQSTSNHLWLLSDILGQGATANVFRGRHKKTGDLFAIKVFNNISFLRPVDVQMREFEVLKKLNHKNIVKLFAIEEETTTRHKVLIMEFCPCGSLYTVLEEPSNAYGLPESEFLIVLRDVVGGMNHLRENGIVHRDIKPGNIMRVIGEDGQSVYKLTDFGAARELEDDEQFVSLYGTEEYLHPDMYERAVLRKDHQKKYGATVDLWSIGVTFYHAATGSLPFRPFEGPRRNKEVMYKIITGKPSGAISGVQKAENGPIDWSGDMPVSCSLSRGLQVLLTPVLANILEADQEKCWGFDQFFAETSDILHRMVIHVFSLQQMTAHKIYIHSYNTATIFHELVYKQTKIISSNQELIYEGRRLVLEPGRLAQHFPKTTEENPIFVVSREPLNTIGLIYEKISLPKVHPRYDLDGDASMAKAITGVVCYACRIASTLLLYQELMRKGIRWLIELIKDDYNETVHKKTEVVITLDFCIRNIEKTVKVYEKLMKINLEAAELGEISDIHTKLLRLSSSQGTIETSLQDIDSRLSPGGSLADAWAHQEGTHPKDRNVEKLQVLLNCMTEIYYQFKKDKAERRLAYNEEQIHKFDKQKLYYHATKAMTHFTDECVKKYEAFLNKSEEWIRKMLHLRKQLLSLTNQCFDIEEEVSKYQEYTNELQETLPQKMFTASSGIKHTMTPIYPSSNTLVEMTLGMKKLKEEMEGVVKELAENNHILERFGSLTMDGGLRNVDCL
The note with it: at 10 µM.

The target in assay [2] is T2, TGF-beta receptor type-1 (Homo sapiens) (UniProt P36897).
T2 sequence (whole entry): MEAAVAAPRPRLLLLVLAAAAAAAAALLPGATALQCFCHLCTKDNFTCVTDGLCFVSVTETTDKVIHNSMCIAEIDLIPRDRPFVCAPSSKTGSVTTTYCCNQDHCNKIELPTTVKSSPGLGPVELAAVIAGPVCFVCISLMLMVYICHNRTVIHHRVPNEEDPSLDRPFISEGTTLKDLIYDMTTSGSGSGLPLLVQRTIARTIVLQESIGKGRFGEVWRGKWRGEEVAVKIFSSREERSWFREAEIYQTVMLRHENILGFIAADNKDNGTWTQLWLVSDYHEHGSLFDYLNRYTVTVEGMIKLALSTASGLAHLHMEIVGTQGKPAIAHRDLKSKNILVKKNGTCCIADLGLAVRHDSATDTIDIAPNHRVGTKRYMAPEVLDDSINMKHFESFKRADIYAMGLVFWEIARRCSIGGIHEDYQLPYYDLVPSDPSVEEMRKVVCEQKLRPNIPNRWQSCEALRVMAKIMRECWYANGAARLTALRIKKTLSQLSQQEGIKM
The note with it: at 1 µM.

Assay [3] deals with T2, TGF-beta receptor type-1 (Homo sapiens). To be noted: at 10 µM.
Assay [4] addresses Insulin-like growth factor 1 receptor (Homo sapiens) (UniProt P08069). The note with it: at 1 µM.
Assay [5] has the same target. To be noted: at 10 µM.
Assay [6] has as its target T3, Inhibitor of nuclear factor kappa-B kinase subunit alpha (Homo sapiens) (UniProt O15111).
T3 sequence (whole entry): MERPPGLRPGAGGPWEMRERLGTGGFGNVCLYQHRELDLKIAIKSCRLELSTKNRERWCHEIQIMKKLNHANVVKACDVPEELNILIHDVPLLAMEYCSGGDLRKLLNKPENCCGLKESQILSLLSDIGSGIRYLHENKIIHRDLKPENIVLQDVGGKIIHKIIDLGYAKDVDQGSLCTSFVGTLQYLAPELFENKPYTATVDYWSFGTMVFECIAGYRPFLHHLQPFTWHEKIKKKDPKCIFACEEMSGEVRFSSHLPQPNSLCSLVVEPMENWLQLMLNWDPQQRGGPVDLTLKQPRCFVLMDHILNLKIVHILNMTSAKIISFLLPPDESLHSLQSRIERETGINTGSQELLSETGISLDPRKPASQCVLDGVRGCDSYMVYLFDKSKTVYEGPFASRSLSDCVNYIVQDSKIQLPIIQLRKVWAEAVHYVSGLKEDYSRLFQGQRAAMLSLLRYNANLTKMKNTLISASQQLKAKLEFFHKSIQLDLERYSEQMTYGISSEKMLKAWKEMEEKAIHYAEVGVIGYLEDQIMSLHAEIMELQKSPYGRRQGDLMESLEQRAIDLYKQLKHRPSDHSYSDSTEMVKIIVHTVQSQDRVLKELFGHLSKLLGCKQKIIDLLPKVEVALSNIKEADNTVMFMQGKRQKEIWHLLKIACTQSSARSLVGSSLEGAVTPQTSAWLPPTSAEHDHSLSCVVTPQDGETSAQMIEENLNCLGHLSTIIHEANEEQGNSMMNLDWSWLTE
The note with it: at 1 µM.

Assay [7] addresses T3, Inhibitor of nuclear factor kappa-B kinase subunit alpha (Homo sapiens). To be noted: at 10 µM.
Assay [8] addresses T4, Inhibitor of nuclear factor kappa-B kinase subunit beta (Homo sapiens) (UniProt O14920).
T4 sequence (whole entry): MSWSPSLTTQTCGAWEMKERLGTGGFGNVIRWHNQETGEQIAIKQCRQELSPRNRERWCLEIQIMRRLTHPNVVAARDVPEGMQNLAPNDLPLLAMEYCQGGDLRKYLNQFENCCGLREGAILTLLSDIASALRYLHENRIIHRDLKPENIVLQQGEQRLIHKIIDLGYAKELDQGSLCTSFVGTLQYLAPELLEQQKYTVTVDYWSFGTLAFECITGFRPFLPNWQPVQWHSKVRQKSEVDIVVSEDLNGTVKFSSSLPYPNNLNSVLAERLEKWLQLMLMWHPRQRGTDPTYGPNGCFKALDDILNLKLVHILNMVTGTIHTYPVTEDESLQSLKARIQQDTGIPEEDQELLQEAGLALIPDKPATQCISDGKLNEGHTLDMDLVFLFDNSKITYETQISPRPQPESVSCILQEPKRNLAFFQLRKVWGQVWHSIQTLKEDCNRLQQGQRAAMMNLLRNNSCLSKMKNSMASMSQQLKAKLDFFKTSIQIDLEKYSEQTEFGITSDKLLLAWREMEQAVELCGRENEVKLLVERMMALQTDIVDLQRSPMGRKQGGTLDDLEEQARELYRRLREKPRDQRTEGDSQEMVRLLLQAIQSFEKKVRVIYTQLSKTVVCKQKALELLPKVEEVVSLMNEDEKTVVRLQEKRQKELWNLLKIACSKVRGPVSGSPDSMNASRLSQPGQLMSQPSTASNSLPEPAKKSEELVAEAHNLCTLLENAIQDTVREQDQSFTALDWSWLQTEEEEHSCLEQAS
The note with it: at 1 µM.

The target of assay [9] is T4, Inhibitor of nuclear factor kappa-B kinase subunit beta (Homo sapiens). To be noted: at 10 µM.
The target of assay [10] is Insulin receptor (Homo sapiens) (UniProt P06213). To be noted: at 1 µM.
Insulin receptor (Homo sapiens), sequence (P06213 28-758 limits assumed): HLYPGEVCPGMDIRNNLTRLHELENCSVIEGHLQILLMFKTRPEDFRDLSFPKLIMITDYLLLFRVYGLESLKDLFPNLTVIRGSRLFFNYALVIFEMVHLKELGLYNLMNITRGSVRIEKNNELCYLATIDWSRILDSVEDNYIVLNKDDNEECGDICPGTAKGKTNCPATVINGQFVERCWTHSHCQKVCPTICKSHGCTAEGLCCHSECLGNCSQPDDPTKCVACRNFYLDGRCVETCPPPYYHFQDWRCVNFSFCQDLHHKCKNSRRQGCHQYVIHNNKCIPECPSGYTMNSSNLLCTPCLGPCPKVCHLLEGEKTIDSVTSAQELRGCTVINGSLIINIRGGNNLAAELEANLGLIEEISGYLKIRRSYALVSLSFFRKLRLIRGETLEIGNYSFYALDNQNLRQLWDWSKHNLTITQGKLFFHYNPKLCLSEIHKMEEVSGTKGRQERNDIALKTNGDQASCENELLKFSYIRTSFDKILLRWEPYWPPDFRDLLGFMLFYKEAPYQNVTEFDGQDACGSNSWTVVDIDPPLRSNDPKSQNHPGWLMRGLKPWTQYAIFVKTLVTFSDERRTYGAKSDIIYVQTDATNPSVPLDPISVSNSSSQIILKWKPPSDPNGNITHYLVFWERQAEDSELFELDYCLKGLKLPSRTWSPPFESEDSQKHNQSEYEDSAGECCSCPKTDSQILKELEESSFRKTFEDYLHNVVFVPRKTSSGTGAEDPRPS
Insulin receptor (Homo sapiens), sequence (P06213 763-1382 limits assumed): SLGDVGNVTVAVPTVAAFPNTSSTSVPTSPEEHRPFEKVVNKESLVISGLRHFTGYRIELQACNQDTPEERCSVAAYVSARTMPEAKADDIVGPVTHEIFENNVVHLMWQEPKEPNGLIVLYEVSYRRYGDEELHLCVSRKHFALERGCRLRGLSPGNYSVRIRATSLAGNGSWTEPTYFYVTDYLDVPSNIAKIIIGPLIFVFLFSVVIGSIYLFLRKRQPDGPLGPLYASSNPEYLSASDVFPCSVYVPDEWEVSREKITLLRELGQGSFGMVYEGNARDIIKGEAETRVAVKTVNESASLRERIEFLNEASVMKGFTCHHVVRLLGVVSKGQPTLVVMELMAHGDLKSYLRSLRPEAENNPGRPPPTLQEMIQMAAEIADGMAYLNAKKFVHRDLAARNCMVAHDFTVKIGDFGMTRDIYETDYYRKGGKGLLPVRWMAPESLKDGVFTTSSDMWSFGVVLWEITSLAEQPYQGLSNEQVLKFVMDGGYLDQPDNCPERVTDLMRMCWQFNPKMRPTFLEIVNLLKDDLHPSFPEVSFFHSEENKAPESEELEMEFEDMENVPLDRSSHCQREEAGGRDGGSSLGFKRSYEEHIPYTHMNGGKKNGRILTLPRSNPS

Insulin-like growth factor 1 receptor (Homo sapiens), sequence (P08069 31-736 limits assumed): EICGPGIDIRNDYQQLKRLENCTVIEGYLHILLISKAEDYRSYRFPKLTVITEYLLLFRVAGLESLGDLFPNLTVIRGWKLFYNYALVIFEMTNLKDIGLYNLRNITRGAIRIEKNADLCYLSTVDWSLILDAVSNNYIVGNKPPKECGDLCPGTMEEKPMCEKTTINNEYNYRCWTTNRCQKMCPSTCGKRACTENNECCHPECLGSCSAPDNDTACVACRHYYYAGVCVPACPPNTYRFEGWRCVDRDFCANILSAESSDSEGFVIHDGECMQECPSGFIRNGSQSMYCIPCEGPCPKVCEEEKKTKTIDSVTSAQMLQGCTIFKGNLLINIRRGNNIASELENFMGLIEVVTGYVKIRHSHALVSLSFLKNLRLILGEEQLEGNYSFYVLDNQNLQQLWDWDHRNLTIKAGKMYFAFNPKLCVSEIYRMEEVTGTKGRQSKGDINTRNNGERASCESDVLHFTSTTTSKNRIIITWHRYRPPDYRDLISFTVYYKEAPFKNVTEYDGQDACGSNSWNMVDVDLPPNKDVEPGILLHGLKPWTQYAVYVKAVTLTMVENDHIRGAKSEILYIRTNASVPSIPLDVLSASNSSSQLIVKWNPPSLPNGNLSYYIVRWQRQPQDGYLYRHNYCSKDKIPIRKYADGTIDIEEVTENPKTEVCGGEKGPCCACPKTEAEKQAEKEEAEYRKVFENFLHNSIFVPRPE
Insulin-like growth factor 1 receptor (Homo sapiens), sequence (P08069 741-1367 limits assumed): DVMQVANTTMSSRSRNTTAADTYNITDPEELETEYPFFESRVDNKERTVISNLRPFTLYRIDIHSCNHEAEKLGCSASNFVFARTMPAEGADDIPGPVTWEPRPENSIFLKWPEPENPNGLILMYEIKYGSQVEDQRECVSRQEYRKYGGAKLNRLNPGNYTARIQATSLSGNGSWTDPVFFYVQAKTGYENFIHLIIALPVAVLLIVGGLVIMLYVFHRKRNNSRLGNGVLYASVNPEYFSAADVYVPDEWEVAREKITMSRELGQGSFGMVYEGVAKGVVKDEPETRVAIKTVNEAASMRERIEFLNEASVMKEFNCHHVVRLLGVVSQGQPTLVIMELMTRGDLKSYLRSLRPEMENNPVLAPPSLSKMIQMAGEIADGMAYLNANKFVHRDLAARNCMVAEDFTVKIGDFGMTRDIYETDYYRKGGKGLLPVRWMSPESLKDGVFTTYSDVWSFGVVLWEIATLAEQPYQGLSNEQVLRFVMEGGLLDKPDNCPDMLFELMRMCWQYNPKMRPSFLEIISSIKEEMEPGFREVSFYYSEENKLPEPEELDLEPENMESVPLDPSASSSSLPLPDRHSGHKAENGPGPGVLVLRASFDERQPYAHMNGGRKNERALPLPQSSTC

As a reminder, the residual activity is the signal under treatment as a percentage of the control signal. As to `CCC(=O)Nc1ccc2ncnc(Nc3cccc(Br)c3)c2c1`, the residual activity in assay [1] was 68%; in assay [2], 75%; in assay [3] it was 94%; in assay [4], 97%; in assay [5], 102%; in [6] it was 121%. Besides, the residual activity came out at 125% in [7], 112% in assay [8], 97% in [9] and 110% in [10].
